In PubChem BioAssay AID1159580 (chemical genetic matrix, 2015):
The whole screen tested about 5,500 compounds, of which about 2,000 (36%) were called active. Another 18% or so got no clear call; they are omitted. Cut-off read from the data, not from the text of the source: active = normalized growth mostly below about 0.91 (no sharp cut-off); inconclusive = no clear call, values can overlap the other calls; inactive = mostly above about 0.92. The list shows a part of the results.

Test: chemical genetic growth profiling, strain panel (AID 1159580);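 note: tested at 20 µM; growth read once vehicle control cultures reached saturation at 30 °C; 1 = growth at the plate median or of vehicle wells; lower values mean less growth of the strain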
Settings: S. cerevisiae deletion strains, growth OD
[1] = locus YAL013W, strain DEP1, hits give low values
[2] = locus YBR229C, strain ROT2, hits give low values
[3] = locus YDL101C, strain DUN1, hits give low values
[4] = locus YDL134C, strain PPH21, hits give low values
[5] = locus YDR150W, strain NUM1, hits give low values
[6] = locus YEL061C, strain CIN8, hits give low values
[7] = locus YGR078C, strain PAC10, hits give low values
[8] = locus YHR030C, strain SLT2, hits give low values
[9] = locus YHR087W, strain rtc3, hits give low values
[10] = locus YJR043C, strain POL32, hits give low values
[11] = locus YJR075W, strain HOC1, hits give low values
[12] = locus YKL190W, strain CNB1, hits give low values
[13] = locus YLR039C, strain RIC1, hits give low values
[14] = locus YLR058C, strain SHM2 (second series), hits give low values
[15] = locus YLR085C, strain ARP6, hits give low values
[16] = locus YLR262C, strain YPT6, hits give low values
[17] = locus YML094W, strain GIM5, hits give low values
[18] = locus YMR219W, strain ESC1, hits give low values
[19] = locus YMR263W, strain SAP30, hits give low values
[20] = locus YNL128W, strain TEP1, hits give low values
[21] = locus YNL153C, strain GIM3, hits give low values
[22] = locus YNL298W, strain CLA4 (second series), hits give low values
[23] = locus YNL322C, strain KRE1, hits give low values
[24] = locus YNR030W, strain Alg12, hits give low values
[25] = locus YOL006C, strain TOP1, hits give low values
[26] = locus YPL055C, strain LGE1, hits give low values
[27] = locus YPL241C, strain CIN2, hits give low values
[28] = locus YPR135W, strain CTF4, hits give low values

Measured: normalized growth

O=c1nc(-c2ccccc2)nc(-c2ccccc2)[nH]1
inactive: [1] 0.985 | [2] 1 | locus YCL061C, strain MRC1, hits give low values 0.999 | [3] 1.03 | [4] 0.955 | [5] 0.993 | [6] 0.97 | [7] 1 | [8] 0.972 | [9] 0.987 | [10] 0.986 | [11] 1 | [12] 0.96 | [13] 0.922 | [14] 0.993 | [15] 0.951 | [16] 0.902 | [17] 1.08 | [18] 1 | [19] 1.01 | [20] 0.968 | [21] 1.01 | [22] 0.944 | [23] 0.984 | [24] 0.989 | [25] 0.932 | [26] 1.01 | [27] 1.03 | [28] 0.991

S=c1nc(-c2ccccc2)[nH][nH]1
inactive: [1] 0.997 | [2] 1.01 | [3] 1.02 | [4] 0.979 | [5] 1.01 | [6] 0.992 | [7] 0.988 | locus YGR229C, strain SMI1, hits give low values 0.994 | [8] 1.06 | [9] 1.01 | [10] 0.99 | [11] 0.982 | [12] 0.982 | [13] 1.02 | [14] 0.999 | [15] 1.03 | [16] 0.991 | [17] 1.11 | [18] 0.999 | [19] 0.998 | locus YMR307W, strain GAS1, hits give low values 1.08 | [20] 0.985 | [21] 0.998 | [22] 0.992 | [23] 1 | [24] 1.01 | [25] 1.06 | [26] 1.03 | [27] 1.01 | [28] 1.02

CSc1nc(Sc2n[nH]c(-c3ccccc3)n2)cc(Sc2n[nH]c(-c3ccccc3)n2)n1
active: locus YLR113W, strain HOG1, hits give low values 0.855
inactive: locus YAR019C, strain CDC15, hits give low values 1.01 | locus YBL105C, strain PKC1, hits give low values 0.99 | locus YBR135W, strain CKS1, hits give low values 0.999 | locus YBR136W, strain MEC1, hits give low values 1 | locus YBR160W, strain CDC28, hits give low values 1 | locus YDL017W, strain CDC7, hits give low values 0.995 | locus YDL028C, strain MPS1, hits give low values 1.03 | [3] 0.991 | locus YDL108W, strain KIN28, hits give low values 1.01 | locus YDL132W, strain cdc53, hits give low values 0.995 | locus YDL214C, strain PRR2, hits give low values 1.01 | locus YDR052C, strain DBF4, hits give low values 0.995 | locus YDR054C, strain cdc34, hits give low values 0.984 | locus YDR226W, strain ADK1, hits give low values 1.01 | locus YDR477W, strain SNF1, hits give low values 1.01 | locus YER123W, strain YCK3, hits give low values 1.03 | locus YER133W, strain GLC7, hits give low values 1 | locus YFL009W, strain cdc4, hits give low values 1 | locus YFL029C, strain CAK1, hits give low values 1.02 | locus YFR003C, strain YPI1, hits give low values 0.99 | locus YFR019W, strain FAB1, hits give low values 1 | locus YFR028C, strain CDC14, hits give low values 1.01 | locus YGR040W, strain KSS1, hits give low values 1.02 | locus YGR052W, strain FMP48, hits give low values 1 | locus YGR092W, strain DBF2, hits give low values 1.01 | [8] 1.13 | locus YHR079C, strain IRE1, hits give low values 0.928 | locus YHR082C, strain KSP1, hits give low values 1.22 | locus YHR205W, strain SCH9, hits give low values 1 | locus YIL147C, strain SLN1, hits give low values 1.01 | locus YJL095W, strain BCK1, hits give low values 0.875 | locus YJL128C, strain PBS2, hits give low values 0.978 | locus YJL157C, strain FAR1, hits give low values 1.02 | locus YJR016C, strain ILV3, hits give low values 1.01 | locus YJR066W, strain TOR1 (second series), hits give low values 1.01 | locus YJR066W, strain TOR1, hits give low values 1.2 | locus YKL048C, strain ELM1, hits give low values 1.01 | locus YKL067W, strain YNK1, hits give low values 1.01 | locus YKL101W, strain HSL1, hits give low values 1.01 | locus YKL193C, strain SDS22, hits give low values 1.02 | locus YKL203C, strain TOR2, hits give low values 1.09 | locus YLR133W, strain CKI1, hits give low values 1.01 | locus YLR403W, strain SFP1, hits give low values 1.03 | locus YML070W, strain DAK1, hits give low values 1.01 | locus YMR001C, strain CDC5, hits give low values 1.01 | locus YMR205C, strain PFK2 (second series), hits give low values 1.02 | locus YMR277W, strain FCP1, hits give low values 1.02 | locus YNL006W, strain LST8, hits give low values 1 | locus YNL020C, strain ARK1, hits give low values 1.01 | locus YNL161W, strain CBK1, hits give low values 1 | locus YNL183C, strain NPR1, hits give low values 0.929 | locus YNL207W, strain RIO2, hits give low values 1.01 | locus YNL222W, strain SSU72, hits give low values 1.01 | locus YNL307C, strain MCK1 (second series), hits give low values 1.01 | locus YOL078W, strain AVO1, hits give low values 1.02 | locus YOL136C, strain PFK27, hits give low values 1.03 | locus YOR061W, strain CKA2, hits give low values 1.02 | locus YOR119C, strain RIO1, hits give low values 1.05 | locus YOR231W, strain MKK1, hits give low values 0.913 | locus YOR329C, strain SCD5, hits give low values 1 | locus YPL031C, strain PHO85, hits give low values 1.02 | locus YPL153C, strain RAD53, hits give low values 1.01 | locus YPL204W, strain HRR25, hits give low values 1.01 | locus YPL209C, strain IPL1, hits give low values 0.998 | locus YPL256C, strain CLN2, hits give low values 0.89 | locus YPR025C, strain CCL1, hits give low values 1.01 | locus YPR106W, strain ISR1, hits give low values 1 | locus YPR111W, strain DBF20, hits give low values 1 | strain NNK1, hits give low values 1.01 | strain TSCII, hits give low values 1.01
